Laboratory results taken from PubChem BioAssay AID1159580 (chemical genetic matrix, 2015).
Several values for one entry are separate records, joined by “and”; a condition that tells them apart may be missing. Identical values can stand only once. About 2,000 (36%) of roughly 5,500 compounds were called active. Inconclusive results (about 18%) are left out. Cut-off read from the data, not from the text of the source: active = normalized growth mostly below about 0.91 (no sharp cut-off); inconclusive = no clear call, values can overlap the other calls; inactive = mostly above about 0.92. This is one part of the list.

Experiment: chemical genetic growth profiling, strain panel (AID 1159580);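 note: tested at 20 µM; growth read once vehicle control cultures reached saturation at 30 °C; 1 = growth at the plate median or of vehicle wells; lower values mean less growth of the strain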
Conditions: growth OD

Measured: normalized growth

NCCCNCCSP(=O)(O)O
inactive: S. cerevisiae deletion strains, locus YJR075W, strain HOC1, hits give low values 1.01 | S. cerevisiae deletion strains, locus YKL009W, strain mrt4, hits give low values 0.969 | S. cerevisiae deletion strains, locus YKL068W, hits give low values 0.982 | S. cerevisiae deletion strains, locus YKL085W, strain MDH1 (second series), hits give low values 0.985 | S. cerevisiae deletion strains, locus YKL085W, strain MDH1, hits give low values 0.985 | S. cerevisiae deletion strains, locus YKL160W, strain elf1, hits give low values 0.963 | S. cerevisiae deletion strains, locus YKL190W, strain CNB1, hits give low values 0.988 | S. cerevisiae deletion strains, locus YKR001C, strain vps1, hits give low values 0.986 | S. cerevisiae deletion strains, locus YKR026C, strain gcn3, hits give low values 0.984 | S. cerevisiae deletion strains, locus YKR091W, strain srl3, hits give low values 0.969 | S. cerevisiae deletion strains, locus YLL001W, strain dnm1, hits give low values 0.954 | S. cerevisiae deletion strains, locus YLL026W, hits give low values 0.972 | S. cerevisiae deletion strains, locus YLL041C, strain sdh2, hits give low values 0.983 | S. cerevisiae deletion strains, locus YLR027C, strain aat2, hits give low values 0.964 | S. cerevisiae deletion strains, locus YLR039C, strain RIC1, hits give low values 0.974 | S. cerevisiae deletion strains, locus YLR058C, strain SHM2, hits give low values 0.989 | S. cerevisiae deletion strains, locus YLR102C, strain apc9, hits give low values 0.992 | S. cerevisiae deletion strains, locus YLR221C, strain rsa3, hits give low values 0.952 | S. cerevisiae deletion strains, locus YLR258W, strain gsy2, hits give low values 0.994 | S. cerevisiae deletion strains, locus YLR262C, strain YPT6 (second series), hits give low values 0.96 | S. cerevisiae deletion strains, locus YLR262C, strain YPT6, hits give low values 0.973 | S. cerevisiae deletion strains, locus YLR268W, strain sec22, hits give low values 0.995 | S. cerevisiae deletion strains, locus YLR320W, strain mms22, hits give low values 0.961 | S. cerevisiae deletion strains, locus YLR330W, strain CHS5, hits give low values 0.989 | S. cerevisiae deletion strains, locus YLR342W, strain FKS1 (second series), hits give low values 0.975 | S. cerevisiae deletion strains, locus YLR342W, strain FKS1, hits give low values 0.979 | S. cerevisiae deletion strains, locus YLR357W, strain rsc2, hits give low values 0.957 | S. cerevisiae deletion strains, locus YLR370C, strain arc18, hits give low values 0.969 | S. cerevisiae deletion strains, locus YLR371W, strain rom2, hits give low values 0.974 | S. cerevisiae deletion strains, locus YLR384C, strain iki3, hits give low values 0.96 | S. cerevisiae deletion strains, locus YLR418C, strain cdc73, hits give low values 1.01 | S. cerevisiae deletion strains, locus YML016C, strain PPZ1, hits give low values 0.99 | S. cerevisiae deletion strains, locus YML032C, strain rad52, hits give low values 0.978 | S. cerevisiae deletion strains, locus YML120C, strain ndi1, hits give low values 0.964 | S. cerevisiae deletion strains, locus YML124C, strain tub3, hits give low values 0.991 | S. cerevisiae deletion strains, locus YMR058W, strain fet3, hits give low values 0.976 | S. cerevisiae deletion strains, locus YMR078C, strain ctf18, hits give low values 0.981 | S. cerevisiae deletion strains, locus YMR125W, strain sto1, hits give low values 0.975 | S. cerevisiae deletion strains, locus YMR129W, hits give low values 0.99 | S. cerevisiae deletion strains, locus YMR205C, strain PFK2, hits give low values 0.937 | S. cerevisiae deletion strains, locus YMR223W, strain ubp8, hits give low values 0.973 | S. cerevisiae deletion strains, locus YMR231W, strain pep5, hits give low values 0.978 | S. cerevisiae deletion strains, locus YMR263W, strain SAP30, hits give low values 0.997 and 0.98 | S. cerevisiae deletion strains, locus YMR307W, strain GAS1, hits give low values 0.974 | S. cerevisiae deletion strains, locus YNL067W, strain RPL9B, hits give low values 0.984 | S. cerevisiae deletion strains, locus YNL071W, strain lat1, hits give low values 0.983 | S. cerevisiae deletion strains, locus YNL128W, strain TEP1, hits give low values 1.01 and 1 | S. cerevisiae deletion strains, locus YNL153C, strain GIM3, hits give low values 1.01 and 0.993 | S. cerevisiae deletion strains, locus YNL175C, strain NOP13, hits give low values 1.01 | S. cerevisiae deletion strains, locus YNL197C, strain WHI3, hits give low values 1 | S. cerevisiae deletion strains, locus YNL209W, strain ssb2, hits give low values 0.981 | S. cerevisiae deletion strains, locus YNL224C, strain SQS1, hits give low values 0.988 | S. cerevisiae deletion strains, locus YNL233W, strain BNI4, hits give low values 0.997 | S. cerevisiae deletion strains, locus YNL248C, strain rpa49, hits give low values 0.977 | S. cerevisiae deletion strains, locus YNL250W, strain rad50, hits give low values 0.981 | S. cerevisiae deletion strains, locus YNL271C, strain bni1, hits give low values 0.994 | S. cerevisiae deletion strains, locus YNL298W, strain CLA4, hits give low values 0.988 | S. cerevisiae deletion strains, locus YNL307C, strain MCK1, hits give low values 0.989 | S. cerevisiae deletion strains, locus YNL322C, strain KRE1 (second series), hits give low values 0.956 | S. cerevisiae deletion strains, locus YNL322C, strain KRE1, hits give low values 1 | S. cerevisiae deletion strains, locus YNR049C, strain mso1, hits give low values 0.963 | S. cerevisiae deletion strains, locus YNR052C, strain pop2, hits give low values 0.986 | S. cerevisiae deletion strains, locus YOL006C, strain TOP1, hits give low values 1.02 | S. cerevisiae deletion strains, locus YOL012C, strain htz1 0.741 | S. cerevisiae deletion strains, locus YOL147C, strain pex11, hits give low values 0.988 | S. cerevisiae deletion strains, locus YOR001W, strain rrp6, hits give low values 1.02 | S. cerevisiae deletion strains, locus YOR061W, strain CKA2, hits give low values 1 | S. cerevisiae deletion strains, locus YOR069W, strain VPS5, hits give low values 0.995 | S. cerevisiae deletion strains, locus YOR070C, strain gyp1, hits give low values 0.982 | S. cerevisiae deletion strains, locus YOR080W, strain dia2, hits give low values 0.968 | S. cerevisiae deletion strains, locus YOR083W, strain WHI5 (second series), hits give low values 1.01 | S. cerevisiae deletion strains, locus YOR083W, strain WHI5, hits give low values 0.96 | S. cerevisiae deletion strains, locus YOR106W, strain vam3, hits give low values 0.931 | S. cerevisiae deletion strains, locus YOR136W, strain idh2, hits give low values 0.992 | S. cerevisiae deletion strains, locus YOR144C, strain elg1, hits give low values 0.982 | S. cerevisiae deletion strains, locus YOR184W, strain ser1, hits give low values 0.962 | S. cerevisiae deletion strains, locus YOR265W, strain rbl2, hits give low values 0.984 | S. cerevisiae deletion strains, locus YOR270C, strain vph1, hits give low values 0.924 | S. cerevisiae deletion strains, locus YOR290C, strain snf2, hits give low values 0.965 | S. cerevisiae deletion strains, locus YOR316C, strain cot1, hits give low values 0.977 | S. cerevisiae deletion strains, locus YPL051W, strain arl3, hits give low values 0.987 | S. cerevisiae deletion strains, locus YPL055C, strain LGE1, hits give low values 1.02 and 0.958 | S. cerevisiae deletion strains, locus YPL078C, strain atp4, hits give low values 0.971 | S. cerevisiae deletion strains, locus YPL106C, strain sse1, hits give low values 0.954 | S. cerevisiae deletion strains, locus YPL240C, strain hsp82, hits give low values 0.993 | S. cerevisiae deletion strains, locus YPL241C, strain CIN2, hits give low values 0.998 and 0.991 | S. cerevisiae deletion strains, locus YPR119W, strain clb2, hits give low values 0.995 | S. cerevisiae deletion strains, locus YPR141C, strain kar3, hits give low values 0.976 | S. cerevisiae deletion strains, locus YPR163C, strain tif3, hits give low values 0.986 | S. cerevisiae deletion strains, locus YPR167C, strain met16, hits give low values 0.995 | S. cerevisiae deletion strains, strain wtn01, hits give low values 0.99 | S. cerevisiae strains, strain wild type, hits give low values 0.977
